# Assay: caspase-8 TRAIL sensitization, hit retest, confirmation, cell-based, NB7+caspase-8, with/without TRAIL, luminescence panel (AID 651596)
# Settings: NB7 neuroblastoma + caspase-8, without TRAIL, luminescence viability, without TRAIL, mean of runs, at 10 µM
row,SMILES,activity [%]
1,CN(C)c1ccc(C(=O)Nc2nc3c(s2)CCCC3)cc1,48.6
2,CCCCCC(=O)N1C[C@H](n2cc(COC(=O)c3ccccc3)nn2)[C@@H](O)C[C@@H]1c1ccc(Cl)cc1,61
3,CC(=O)c1ccc(NC(=O)Nc2ccccc2)cc1,68.3
4,NC(=S)NN=C1c2cc(OCCN3CCOCC3)ccc2-c2ccc(OCCN3CCOCC3)cc21,99.5
5,O=C(NC(=S)N1CCN(c2ccc(C(F)(F)F)cc2[N+](=O)[O-])CC1)c1cccs1,62.1
6,Cc1c(C)c2ccc(OCC(=O)Nc3nccs3)cc2oc1=O,57.8
7,CCCCNC(=O)c1cn(C)c2ccc(S(=O)(=O)N3CC(C)CC(C)C3)cc2c1=O (configuration not stated),41.5
8,O=C(Nc1nc2ccccc2[nH]1)C12CC3CC(CC(C3)C1)C2,65.7
9,Cc1cc(C)cc(NC(=O)/C(C#N)=C/c2cn(CC(=O)NCc3ccco3)c3ccccc23)c1,77.7
10,COc1ccccc1C/C(N)=N/OC(=O)c1cccc([N+](=O)[O-])c1,69.6
11,O=C(NCCN1CCOCC1)NC1(C(F)(F)F)Oc2ccc(Cl)cc2O1 (configuration not stated),26.8
12,CCCCC1CCC(C(=O)N(CCCC)c2c(N)n(CCCC)c(=O)[nH]c2=O)CC1 (configuration not stated),77.5
13,Nc1nc(N)c2cc(Sc3ccc4ccccc4c3)ccc2n1,73.9
14,O=C(Nc1ccc2c(c1)OCCO2)c1ccc(Br)s1,66.8
15,Nc1ncnc2c(C3OC(CO)C(O)C3O)c[nH]c12 (configuration not stated),98.7
16,CCc1ccc(OCc2nc(-c3ccccn3)no2)c(Br)c1,46.4
17,COc1ccc(C(C(=O)NC2CCCCC2)N(C(=O)CCl)c2ccc(C)cc2)cc1 (configuration not stated),99.3

# — PubChem BioAssay
